# Results as given in PubChem BioAssay (NCATS).
# Results filed as inconclusive are left out. Entries that show only a call come without a potency. Calls of active or inactive are those of the source. Unless noted, calls follow the shape of the dose curve; as a rule, active = well fitted curve in the direction sought with a large enough effect in the repeat runs; inconclusive = weak or mixed curves; inactive = no such curve, though single readings can be large; an effect the other way counts as inactive or inconclusive.
# Legend:
# [1] = Primary qHTS for small molecule stabilizers of the endoplasmic reticulum resident proteome: Secreted ER Calcium Modulated Protein (SERCaMP) assay (AID 1508630; active = well fitted curve in the direction sought with a large enough effect; an effect the other way counts as inactive or inconclusive)
# Outline: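 GLuc-SERCaMP-expressing SH-SY5Y cells, pretreated 16 h with compound, are challenged with thapsigargin to empty ER calcium stores; after 4 h, coelenterazine is added directly to the medium and luminescence is imaged.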
# [2] = A High-Content qHTS Against Drug Library for the Identification of Small Molecules that Inhibit DYT1 Early Onset Primary Dystonia-Associated Cell Pathology (AID 1645839; calls by dose curve)
# Outline: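 Readout: %pathology, the punctate EGFP-TorsinA distribution from imaging, as the primary channel and cell count as the toxicity counterscreen. HEK293 Flp-In cells expressing delE TorsinA were induced with tetracycline and treated with compound for 48 h.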
# [3] = molecular target: Cytochrome P450 2C9 (Homo sapiens) (UniProt P11712); assay: Cytochrome P450 family 2 subfamily C member 9 (CYP2C9) small molecule antagonists: luciferase biochemical (cell-free) qHTS assay (AID 1645842); also: nearly all actives have a fitted effect of over 55% in size; also: potency is read from the fitted curve at half-maximal effect
# Cytochrome P450 2C9 (Homo sapiens), sequence (P11712 whole entry, looked up): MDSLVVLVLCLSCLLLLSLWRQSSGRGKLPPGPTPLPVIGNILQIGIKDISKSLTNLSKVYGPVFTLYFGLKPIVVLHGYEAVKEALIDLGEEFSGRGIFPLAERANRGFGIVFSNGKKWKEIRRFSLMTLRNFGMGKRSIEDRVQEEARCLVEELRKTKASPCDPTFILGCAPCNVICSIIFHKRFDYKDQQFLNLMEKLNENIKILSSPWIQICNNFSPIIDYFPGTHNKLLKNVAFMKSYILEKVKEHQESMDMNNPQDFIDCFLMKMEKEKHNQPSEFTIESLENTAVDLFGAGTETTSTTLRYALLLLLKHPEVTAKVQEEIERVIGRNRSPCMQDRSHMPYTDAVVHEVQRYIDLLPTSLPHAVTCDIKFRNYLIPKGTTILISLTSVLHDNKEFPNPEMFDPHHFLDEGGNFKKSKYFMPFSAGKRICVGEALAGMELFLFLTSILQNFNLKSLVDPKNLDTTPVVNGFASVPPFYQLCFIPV
# Outline: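 Luminescence, after 20 min with luciferin detection reagent, reflected CYP2C9 turnover during a 1 h NADPH-driven reaction at 37C. Enzyme-substrate mix contained 0.4% bovine serum albumin and was preincubated with compound 10 min at room temperature.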
# [4] = Cell Viability qHTS for small molecule stabilizers of the endoplasmic reticulum resident proteome (AID 1508629; active = well fitted curve in the direction sought with a large enough effect; an effect the other way counts as inactive or inconclusive;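 also: compound exposure about 46 h in total before the viability read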; also: potency is read from the fitted curve at half-maximal effect;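 as to max response: human SH-SY5Y neuroblastoma cells carrying the GLuc-SERCaMP reporter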); conditions: cell viability counter-screen, 100 nM thapsigargin for final 4 h
# [5] = molecular target: Cytochrome P450 2D6 (Homo sapiens) (UniProt P10635); assay: Cytochrome P450 family 2 subfamily D member 6 (CYP2D6) small molecule antagonists: luciferase biochemical (cell-free) qHTS assay (AID 1645840); also: nearly all actives have a fitted effect of over 55% in size; also: potency is read from the fitted curve at half-maximal effect
# Cytochrome P450 2D6 (Homo sapiens), sequence (P10635 whole entry, looked up): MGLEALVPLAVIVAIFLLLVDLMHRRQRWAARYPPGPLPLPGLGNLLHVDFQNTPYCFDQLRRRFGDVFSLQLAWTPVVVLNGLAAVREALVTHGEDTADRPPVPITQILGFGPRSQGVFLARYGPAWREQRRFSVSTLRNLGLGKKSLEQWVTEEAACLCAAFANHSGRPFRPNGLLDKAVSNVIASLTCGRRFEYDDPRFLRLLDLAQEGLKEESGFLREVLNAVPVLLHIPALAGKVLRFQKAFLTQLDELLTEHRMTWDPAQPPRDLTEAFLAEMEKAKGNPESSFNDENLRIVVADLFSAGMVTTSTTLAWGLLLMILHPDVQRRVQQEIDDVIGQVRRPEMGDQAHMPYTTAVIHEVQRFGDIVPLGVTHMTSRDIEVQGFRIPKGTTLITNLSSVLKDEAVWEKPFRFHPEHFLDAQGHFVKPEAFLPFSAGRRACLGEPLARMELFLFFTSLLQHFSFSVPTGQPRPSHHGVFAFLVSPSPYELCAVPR
# Outline: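 P450-Glo luminescent screen: recombinant CYP2D6 enzyme–proluciferin substrate mix preincubated with compound 10 min at room temperature, then NADPH regeneration added for 1 h at room temperature. Detection reagent added for 20 min; luciferin light read as relative luminescence units.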
# [6] = Primary qHTS to identify inhibitors of SARS-CoV-2 cell entry (AID 1645846; calls by dose curve; also: nearly all actives have a fitted effect of over 45% in size); conditions: activity change, negative = inhibition: at 57.1 µM (top of the series) unless noted
# Outline: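 HEK293-ACE2 (Expi293F, stable hACE2), 1500 cells/well, o/n 37C; cpd 23 nL pin, 1 h; MLV-PP w/ SARS-CoV-2-S (Wuhan-Hu-1, Δ19 C-term); 48 h 37C; Bright-Glo luminescence; normalized vs S-PP and bald PP.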
# [7] = molecular target: Cytochrome P450 3A4 (Homo sapiens) (UniProt P08684); assay: Cytochrome P450 family 3 subfamily A member 4 (CYP3A4) small molecule antagonists: luciferase qHTS assay (AID 1645841); also: nearly all actives have a fitted effect of over 45% in size
# Cytochrome P450 3A4 (Homo sapiens), sequence (P08684 whole entry, looked up): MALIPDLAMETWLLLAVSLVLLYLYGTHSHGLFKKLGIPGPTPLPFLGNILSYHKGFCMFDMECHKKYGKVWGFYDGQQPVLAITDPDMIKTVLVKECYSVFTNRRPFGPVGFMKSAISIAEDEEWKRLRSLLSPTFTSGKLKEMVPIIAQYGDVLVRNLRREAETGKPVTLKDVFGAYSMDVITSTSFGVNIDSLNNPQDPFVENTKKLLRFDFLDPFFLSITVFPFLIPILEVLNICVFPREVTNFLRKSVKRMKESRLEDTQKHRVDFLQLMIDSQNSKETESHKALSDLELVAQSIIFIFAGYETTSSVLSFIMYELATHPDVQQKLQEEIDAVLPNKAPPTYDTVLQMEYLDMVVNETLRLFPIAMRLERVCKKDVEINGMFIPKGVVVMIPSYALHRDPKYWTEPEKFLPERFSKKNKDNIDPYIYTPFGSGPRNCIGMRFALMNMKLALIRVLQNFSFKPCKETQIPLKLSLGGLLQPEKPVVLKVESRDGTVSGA
# Outline: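 P450-Glo CYP3A4 enzyme with proluciferin substrate was preincubated with DMSO-dissolved compounds for 10 min at room temperature. NADPH regeneration solution started a 1 h reaction. Detection reagent stopped it, and luminescence was read after 20 min.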
# [8] = Cytotoxicity counterscreen for inhibitors of SARS-CoV-2 cell entry (AID 1645845; calls by dose curve; also: nearly all actives have a fitted effect of over 50% in size)
# Outline: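 Expi293F/hACE2 cells seeded overnight; cpd pin-transferred in DMSO, 1 h preincubation, + media, 48 h 37 C 5% CO2; ATPLite 1step luminescence; normalized to cells and no cells.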
# Papain (Carica papaya) = Papain (Carica papaya) (UniProt P00784); assay: Primary qHTS assay for inhibitors of the protease papain (AID 1645873; active = well fitted curve in the direction sought with a large enough effect; an effect the other way counts as inactive or inconclusive;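 also: papain turnover of Z-FR-AMC read as the AMC fluorescence gain over 10 min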)
# Papain (Carica papaya), sequence (P00784 whole entry, looked up): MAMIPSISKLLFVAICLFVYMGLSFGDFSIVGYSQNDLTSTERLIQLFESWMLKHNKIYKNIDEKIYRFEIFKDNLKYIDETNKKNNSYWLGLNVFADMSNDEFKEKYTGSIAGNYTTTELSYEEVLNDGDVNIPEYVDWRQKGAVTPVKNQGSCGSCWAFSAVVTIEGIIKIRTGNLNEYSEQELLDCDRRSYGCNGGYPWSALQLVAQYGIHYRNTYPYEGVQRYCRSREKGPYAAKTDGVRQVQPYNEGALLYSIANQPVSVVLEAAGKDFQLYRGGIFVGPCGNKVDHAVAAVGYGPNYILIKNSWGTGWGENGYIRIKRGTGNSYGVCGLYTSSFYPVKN
smiles,measurement,setting,value
ClC1=C(Cl)C2(Cl)C(CBr)CC1(Cl)C2(Cl)Cl (stereo not given),outcome,[1],inactive
same,outcome,[2],inactive
same,Potency,[3],inactive
OC(c1ccccc1)(c1ccccc1)C1CCNCC1,max response,[4],-6.14% (inactive)
same,outcome,[2],inactive
same,Potency,[3],inactive
O=C1NCN(c2ccccc2)C12CCN(CCCOc1ccc(F)cc1)CC2,max response,[4],-6.39% (inactive)
same,Potency,[5],0.347 µM (active)
same,Potency,[3],inactive
CC(Cc1ccc2c(c1)OCO2)NO (stereo not given),outcome,[1],inactive
c1cc2c(c(N3CCNCC3)c1)OCCO2,max response,[4],5.26% (inactive)
same,outcome,[2],inactive
CN1C[C@@H](NS(=O)(=O)N(C)C)C[C@@H]2c3cccc4c3c(cn4C)C[C@H]21,outcome,[1],inactive
same,outcome,[2],inactive
same,Potency,[3],inactive
CC(C)[N+](C)(CCC(C(N)=O)(c1ccccc1)c1ccccc1)C(C)C,outcome,[1],inactive
same,outcome,[2],inactive
same,Potency,[5],1.95 µM (active)
same,"activity change, negative = inhibition",[6],-0.507%
C[C@]12CC[C@H]3[C@@H](CC=C4C[C@@H](O)CC[C@@]43C)[C@@H]1CC[C@@H]2O,outcome,[1],inactive
same,outcome,[2],inactive
C[C@]12C=CC(=O)C=C1CC[C@@H]1[C@@H]2CC[C@@]2(C)[C@H]1CC[C@]2(C)O,outcome,[1],inactive
same,outcome,[2],inactive
same,Potency,[5],inactive
same,Potency,[7],inactive
C[C@@H]1CN(C2CCC(C#N)(c3ccc(F)cc3)CC2)CC[C@]1(C(=O)O)c1ccccc1 (stereo not given in full),outcome,[1],inactive
same,outcome,[2],inactive
same,Potency,[5],0.049 µM (active)
same,Potency,[8],inactive
same,"activity change, negative = inhibition",[6],-31.8%
CCN1CCCC1CNC(=O)C(O)(c1ccccc1)c1ccccc1 (stereo not given),outcome,[1],inactive
same,outcome,[2],inactive
same,Potency,[5],3.09 µM (active)
same,Potency,[3],inactive
CCNc1nc(Cl)nc(NCC)n1,outcome,[1],inactive
same,outcome,[2],inactive
same,Potency,[5],inactive
same,Potency,[3],inactive
NC(=O)OCCCc1ccccc1,max response,[4],1.15% (inactive)
same,Potency,[5],inactive
same,Potency,[7],inactive
same,Potency,[3],inactive
same,Potency,[8],inactive
same,Potency,[6],inactive
COc1cc(C[C@@H](C)N)c(OC)cc1C,outcome,[1],inactive
same,outcome,[2],inactive
same,Potency,[5],38.1 µM (active)
same,Potency,[3],inactive
CN1C(=O)CN=C(c2ccccc2)c2cc(Cl)ccc21,outcome,[1],inactive
same,outcome,[2],inactive
Cc1nnc2n1-c1sc(CCC(=O)N3CCOCC3)cc1C(c1ccccc1Cl)=NC2,outcome,[1],inactive
same,outcome,[2],inactive
same,Potency,[5],inactive
same,Potency,[8],inactive
Cc1ncc2n1-c1ccc(Cl)cc1C(c1ccccc1F)=NC2,outcome,[1],inactive
N#Cc1nn(-c2c(Cl)cc(C(F)(F)F)cc2Cl)c(N)c1S(=O)C(F)(F)F (stereo not given),outcome,[1],inactive
same,outcome,[2],inactive
same,Potency,[5],3.89 µM (active)
same,Potency,[3],3.89 µM (active)
same,Potency,[8],inactive
O=c1[nH]c2cc(Cl)ccc2n1C1CCNCC1,outcome,[1],inactive
same,outcome,[2],inactive
same,Potency,[5],19.5 µM (active)
C[C@H]1CNCCc2ccc(Cl)cc21,outcome,[1],inactive
same,outcome,[2],inactive
same,Potency,[5],1.95 µM (active)
same,Potency,[7],inactive
same,Potency,[3],inactive
NC(=O)CN1CCCC1=O,outcome,[1],inactive
same,outcome,[2],inactive
same,Potency,[5],inactive
same,Potency,[3],inactive
same,Potency,[8],inactive
same,Potency,[6],inactive
same,outcome,Papain (Carica papaya),inactive
CNC(C)Cc1ccc2c(c1)OCO2 (stereo not given),outcome,[1],inactive
same,outcome,[2],inactive
same,Potency,[5],0.693 µM (active)
same,Potency,[3],inactive
C[N+](C)(C)CCOC(=O)C(O)(c1ccccc1)c1ccccc1,outcome,[1],inactive
same,outcome,[2],inactive
same,Potency,[5],15.5 µM (active)
same,Potency,[3],inactive
OC(O)C(Cl)(Cl)Cl,outcome,[1],inactive
COc1cc(CC#N)cc(OC)c1OC,outcome,[1],inactive
same,outcome,[2],inactive
same,Potency,[3],inactive
C[C@H]1C(=O)O[C@@H]2CCN3CC=C(COC(=O)[C@](C)(O)[C@]1(C)O)[C@H]23,outcome,[1],inactive
same,outcome,[2],inactive
same,Potency,[5],inactive
same,Potency,[3],inactive
CCS(=O)(=O)C(C)(C)S(=O)(=O)CC,outcome,[1],inactive
same,outcome,[2],inactive
same,Potency,[5],inactive
same,Potency,[3],inactive
CN1C2CCC(C)(C)C1CC(OC(=O)C(O)(c1cccs1)c1cccs1)C2 (stereo not given),max response,[4],-12.1% (inactive)
same,Potency,[5],13.8 µM (active)
same,Potency,[8],inactive
CC[n+]1c(-c2ccccc2)c2cc(N)ccc2c2ccc(N)cc21,Potency,[4],3.16 µM (active)
same,outcome,[2],inactive
same,Potency,[5],3.47 µM (active)
COc1cc(CC(C)N)cc2c1OCO2 (stereo not given),outcome,[1],inactive
same,outcome,[2],inactive
same,Potency,[3],inactive
CC(C)=CCN1CC[C@@]2(C)c3cc(O)ccc3C[C@@H]1[C@@H]2C,max response,[4],-7.58% (inactive)
same,outcome,[2],inactive
same,Potency,[5],0.176 µM (active)
same,Potency,[3],inactive
CN1[C@@H]2CC[C@H]1CC(OC(=O)c1cc(Cl)cc(Cl)c1)C2 (stereo not given in full),max response,[4],-1.72% (inactive)
same,Potency,[3],inactive
CCCOC(=O)Cc1ccc(OCC(=O)N(CC)CC)c(OC)c1,outcome,[1],inactive
same,outcome,[2],inactive
same,Potency,[3],inactive
CC(C)(O)C(Cl)(Cl)Cl,outcome,[1],inactive
same,outcome,[2],inactive
same,Potency,[5],inactive
same,Potency,[3],inactive
same,Potency,[8],inactive
same,Potency,[6],inactive
CN(C)CCc1c[nH]c2ccccc12,outcome,[1],inactive
same,outcome,[2],inactive
same,Potency,[7],inactive
same,Potency,[3],inactive
COc1ccc2[nH]cc(CCN(C(C)C)C(C)C)c2c1,outcome,[1],inactive
same,outcome,[2],inactive
COC(=O)C1=CCCN(C)C1,outcome,[1],inactive
same,outcome,[2],inactive
same,Potency,[5],inactive
same,Potency,[3],inactive
same,outcome,Papain (Carica papaya),inactive
